# Article PMC4336329 (PLoS ONE, 2015)
# About 14,000 (4.5%) of roughly 310,000 compounds showed an effect of 50% or more. The effect is printed as a negative number. The full list was thinned out, with strong results kept by preference.
# Target: human ether-à-go-go-related gene (hERG) potassium channel (human, UniProt Q12809)
# Assay: primary screen, population patch clamp on CHO cells stably expressing hERG; higher = less effect of the substance
# 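Further: peak tail current of the secondary pulse compared with the same well before compound.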
# Chain of human ether-à-go-go-related gene (hERG) potassium channel (Q12809 whole entry, looked up): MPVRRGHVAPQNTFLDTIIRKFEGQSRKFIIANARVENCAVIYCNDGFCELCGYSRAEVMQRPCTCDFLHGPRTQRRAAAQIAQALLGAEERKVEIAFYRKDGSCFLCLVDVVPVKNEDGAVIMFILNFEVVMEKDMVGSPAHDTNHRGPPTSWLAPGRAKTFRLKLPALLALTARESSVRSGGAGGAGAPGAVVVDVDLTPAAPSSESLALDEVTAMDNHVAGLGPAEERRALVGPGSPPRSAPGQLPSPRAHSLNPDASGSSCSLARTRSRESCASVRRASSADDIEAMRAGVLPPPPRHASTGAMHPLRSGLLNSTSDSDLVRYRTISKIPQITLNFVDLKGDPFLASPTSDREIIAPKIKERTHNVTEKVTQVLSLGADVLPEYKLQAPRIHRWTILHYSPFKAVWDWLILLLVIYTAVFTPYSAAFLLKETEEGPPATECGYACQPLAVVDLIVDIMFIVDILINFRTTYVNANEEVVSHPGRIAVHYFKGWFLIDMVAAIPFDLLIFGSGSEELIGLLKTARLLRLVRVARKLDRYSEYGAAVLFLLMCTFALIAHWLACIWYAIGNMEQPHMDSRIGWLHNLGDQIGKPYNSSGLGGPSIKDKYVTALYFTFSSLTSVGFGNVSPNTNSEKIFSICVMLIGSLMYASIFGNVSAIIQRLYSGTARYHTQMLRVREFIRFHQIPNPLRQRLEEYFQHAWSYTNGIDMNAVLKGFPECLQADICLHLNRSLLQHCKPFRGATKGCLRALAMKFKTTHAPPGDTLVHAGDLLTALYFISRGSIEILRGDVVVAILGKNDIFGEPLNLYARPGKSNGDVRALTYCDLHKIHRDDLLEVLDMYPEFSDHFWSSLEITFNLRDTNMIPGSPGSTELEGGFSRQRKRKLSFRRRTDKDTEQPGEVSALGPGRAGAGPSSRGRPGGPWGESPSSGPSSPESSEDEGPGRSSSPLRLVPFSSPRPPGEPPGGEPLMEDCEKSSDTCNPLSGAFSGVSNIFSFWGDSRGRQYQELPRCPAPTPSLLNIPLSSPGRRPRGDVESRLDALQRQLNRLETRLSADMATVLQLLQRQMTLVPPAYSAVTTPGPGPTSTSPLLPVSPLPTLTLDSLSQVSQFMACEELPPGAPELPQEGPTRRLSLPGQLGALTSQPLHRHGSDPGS
row,SMILES,"hERG current change (%, negative = inhibition) at 10uM"
1,CSc1nc([O-])cc(=O)n1-c1ccc(F)cc1.[K+],2.86%
2,Cc1nc2ccc3nc(NC(=O)c4ccc5c(c4)OCCO5)sc3c2s1,2.9%
3,CCSc1ccc2c(c1)N(CCCN1CCN(C)CC1)c1ccccc1S2.O=C(O)CC(O)C(=O)O,-54.2%
4,CCCNC(=S)Nc1ccc(Cl)cc1C,1.16%
5,COc1ccc(C(=O)c2coc3ccc(O)cc23)cc1,7.61%
6,Cl.Oc1ccc(CCNc2c3ccccc3nc3ccccc23)cc1O,-68.2%
7,O=C(COC(=O)c1cnccn1)c1cccc([N+](=O)[O-])c1,14.4%
8,O=C(Nc1c2c(nn1-c1ccc(F)cc1)CS(=O)C2)c1ccc(S(=O)(=O)N2CCOCC2)cc1 (stereo not drawn),21.9%
9,COc1ccc(CCN(C)C2CCCN(C(=O)CCSC)C2)cc1OC (stereo not drawn),-57.2%
10,O=C(O)C(=O)O.OCCN(Cc1ccccc1)Cc1ccccc1O,5.17%
11,CN1CCN(c2ncnc3nc[nH]c23)CC1,18.5%
12,CCCNC(=O)OCc1cccnc1Sc1ccc(C)cc1,-30%
13,COc1ccc(CNCCc2ccc(Cl)cc2)c(OC)c1OC.O=C(O)C(=O)O,-51.6%
14,Cc1ccc(Sc2ccc(NC(=O)CCl)cc2)c(C)c1,12.5%
15,COCC(C)n1c(-c2ccc3c(c2)NC(=O)CO3)csc1=Nc1ccc(OC(F)F)cc1 (stereo not drawn),2.76%
16,O=c1c2ccc(Cl)cc2[nH]c(=S)n1CCCN1CCOCC1,-22.6%
17,CCOc1ccc(NC(C(=O)Nc2cccc(C(C)=O)c2)c2ccccc2)cc1 (stereo not drawn),-49.7%
18,C=CCc1ccc(OCCCCN2CC(C)CC(C)C2)c(OC)c1.O=C(O)C(=O)O (stereo not drawn),-67%
19,C=CCn1c(SCc2ccc3nonc3c2)nnc1-c1cccs1,-68.7%
20,Cc1ccccc1OCc1ccc(C(=O)N2CCOCC2)o1,6.86%
21,O=C(Cn1ncc2c([nH]c3ccccc32)c1=O)N1CCN(c2ccccc2F)CC1,1.65%
22,CCC1CCCCN1CCCNC(=O)CSc1nc2nc(C)c(Cc3ccc(C)cc3)c(C)n2n1 (stereo not drawn),-47.8%
23,COc1ccccc1NC(=O)CN1CCN(CC(=O)Nc2ccc(OC)c(OC)c2)CC1,-24.4%
24,COc1ccc2c(c1)C=C(CN1CCN(C3CCCC3)C(CCO)C1)CO2 (stereo not drawn),-68.2%
25,N=c1c2c(-c3ccccc3)c(-c3ccccc3)oc2ncn1CCCN1CCOCC1,-79.2%

row,SMILES,"hERG current change (%, negative = inhibition) at 10uM"
1,CC(=O)N1CCC2(CC1)C(C#N)=C(N)Oc1n[nH]c(C)c12,15.5%
2,O=c1c2c(nc3nc(NCc4ccc(Cl)cc4)[nH]n13)CCC2,23.2%
3,COc1ccc([C@H]2CC(=O)C=C(/C=C/c3ccc(C(F)(F)F)cc3)C2)cc1,-62.9%
4,Oc1ccc(/C(Cc2ccccn2)=N\Nc2ccccc2)c(O)c1,8.76%
5,O=C(CN1CCN(c2ccc([N+](=O)[O-])cc2)CC1)Nc1nccs1,-65.6%
6,CN(C)CCNc1c2c(nc3ccccc13)CCC2,-0.291%
7,CCOc1ccc(CCNC(=O)CCS(=O)(=O)c2ccc(Br)cc2)cc1OCC,13.8%
8,Cn1c(=O)c([N+](=O)[O-])c(NCc2ccccc2)c2ccccc21,9.94%
9,CCNC(=O)NS(=O)(=O)c1cnccc1Nc1cccc(Cl)c1,25.1%
10,CC(C)CN(CCNC(=O)CN1N=C(c2ccc(Cl)cc2)CCC1=O)CC(C)C,-42.4%
11,O=[N+]([O-])c1ccc(OCCCCCN2CCOCC2)cc1,-58.6%
12,CC(C)Sc1nnc(-c2c[nH]c3ccccc23)n1C,1.3%
13,COc1ccc(S(=O)(=O)NCc2ccc(C(=O)NCCCN3CC(C)CC(C)C3)cc2)cc1 (stereo not drawn),-28.1%
14,CCOc1cc2oc(=O)c3c(c2cc1Cl)CCC3,7.75%
15,O=C(NCCCNC(=O)C(F)(F)C(F)F)C(F)(F)C(F)F,6.91%
16,O=C(O)c1cc(-c2cccs2)nc2ccc(Br)cc12,21%
17,COc1ccc(/C=C(\NC(=O)c2ccc([N+](=O)[O-])cc2)C(=O)NCCCN2CCOCC2)cc1,-77%
18,CCOc1ccc(/C=C2\SC(=S)N(NC(=O)c3ccncc3)C2=O)cc1OC,16.9%
19,CC(/C=C/c1ccco1)=N\NC(=O)CNc1cccc(C)c1,18.1%
20,CCCOc1ccc(N2C(=O)CC(NCCNc3ccc([N+](=O)[O-])cn3)C2=O)cc1 (stereo not drawn),-72.5%
21,O=C(Nc1ccc2oc(=O)ccc2c1)c1ccc(-c2ccc(Cl)cc2)o1,3.37%
22,C/C(=N\NC(=O)c1ccccc1O)c1ccc(NC(=O)c2ccccc2)cc1,15.3%
23,Cc1cnnn1-c1ccc([N+](=O)[O-])cc1,23.5%
24,CCOc1ccc(/C=C/C(=O)CCC(=O)O)cc1,13.5%
25,CCCN1CCc2c(sc(NC(=O)CCS(=O)(=O)c3ccccc3)c2C(N)=O)C1.Cl,-27.3%

row,SMILES,"hERG current change (%, negative = inhibition) at 10uM"
1,CCOC(=O)c1ccc(N2Cc3ccccc3C2=NC(=O)c2cccc([N+](=O)[O-])c2)cc1,10.7%
2,O=C(C1COc2ccccc2O1)N1CCOCC1 (stereo not drawn),10.5%
3,CCc1cc(=O)oc2c(C)c(OCC(=O)N3C[C@H]4C[C@@H](C3)c3cccc(=O)n3C4)ccc12,5.08%
4,O=C(NCc1ccccc1Cl)C1CCN(c2ncnc3c2nc2n3CCCCC2)CC1,-30.9%
5,COc1ccc(CNC(=O)CCCn2ncn3c(cc4occc43)c2=O)cc1,-22.4%
6,Cc1sc2nc(CSc3ccccc3)nc(N3CCOCC3)c2c1C,2.04%
7,Cc1ccc(CCNC(=O)CN(C)S(=O)(=O)c2ccc3c(c2)c(=O)n(C)c(=O)n3C)cc1,-11.7%
8,Cn1cc(C(=O)c2cccc(Cl)c2Cl)cc1C(=O)O,10.2%
9,Cc1ccc(S(=O)(=O)Nc2cccc(C(=O)NCC(c3ccccc3)N(C)C)c2)cc1F (stereo not drawn),-45.8%
10,COCCn1nnnc1CN1CCN2CCCC2C1.Cl (stereo not drawn),3.16%
11,CCOc1cccc(N2C(=O)CC(N(CCc3ccc(OC)c(OC)c3)C(=O)CC)C2=O)c1 (stereo not drawn),24.9%
12,CC1CCN(S(=O)(=O)c2ccc3c(c2)N(CC(=O)NCCN2C(C)CCCC2C)C(=O)CS3)CC1 (stereo not drawn),-52.7%
13,CCCCCCSc1ccc([C@H]2N[C@@](Cc3ccccc3)(C(=O)OC)[C@H]3C(=O)N(C)C(=O)[C@@H]23)cc1OC.O=C(O)C(F)(F)F,5.93%
14,COc1ccc(-n2c(C)c(C)c3c(NCCCO)ncnc32)cc1,-14.3%
15,OC(CNCCCCNCC(O)C(F)(F)F)C(F)(F)F (stereo not drawn),19.8%
16,CCn1c(=O)cc(SCC(=O)Nc2ccc(OC)c(OC)c2)c2ccccc21,-4.7%
17,O=C(CN1CCN(Cc2ccccc2)CC1)N/N=C/c1ccccc1F,-29.3%
18,CCC(CC)C(=O)Nc1cccc(/C(C)=N/NC(=O)c2ccccc2Cl)c1,6.73%
19,Cc1ccc(CC(=O)Nc2cc(C)ccn2)cc1,11.2%
20,CC[n+]1c(/C=C/c2ccc(OC(C)=O)c(OC)c2)ccc2ccccc21.[I-],-4.85%
21,CCCCn1c(N)c(N(CCOC)C(=O)c2cc(S(=O)(=O)N3CCOCC3)ccc2F)c(=O)[nH]c1=O,16.1%
22,Cc1ccc(-c2nc(NCc3ccco3)c3ccccc3n2)cc1,4.65%
23,CCCCC1=NN(C(=O)c2ccncc2)C(O)(C(F)(F)F)C1 (stereo not drawn),23.1%
24,CCCCc1ccc(NC(=O)OC)cc1,-9.08%
25,CCN(Cc1ccc(C#CCCO)cc1)CC1CCCN(CCc2cccc(F)c2)C1 (stereo not drawn),-65.2%

row,SMILES,"hERG current change (%, negative = inhibition) at 10uM"
1,O=C(CN1CCCCC1)Nc1cccc(-n2cnnn2)c1,0.45%
2,O=C(CN1C(=O)CSc2ccc(S(=O)(=O)N3CCOCC3)cc21)NCc1cccnc1,6.4%
3,COC(=O)C1CCN(C(=O)Cc2ccc(OC)c(OC)c2)CC1,0.292%
4,Cc1ccc(N2C(=O)C(NC(=O)c3c(F)cccc3F)(C(F)(F)F)C3=C2CC(C)(C)CC3=O)cc1 (stereo not drawn),9.34%
5,COc1ccccc1/C=C/CN1CCSCC1,-3.74%
6,CSc1cccc(CN2CCC(n3nccc3NC(=O)C3CC3)CC2)c1,-51.4%
7,CSc1nnc2c(n1)OC(c1ccccn1)N(C(C)=O)c1ccccc1-2 (stereo not drawn),1.42%
8,COCC(=O)N/N=C\c1cccc(OC)c1OC/C=C/c1ccccc1,-15.6%
9,COC(=O)c1cc(Br)c(=O)n(-c2nccs2)c1,-5.98%
10,CCCN(CC(=O)Nc1ccc(F)c(F)c1F)C(=O)c1cc([N+](=O)[O-])ccc1N1CCOCC1,-67.1%
11,c1ccc2c(NCC3CCCO3)nc(-c3ccncc3)nc2c1 (stereo not drawn),-14.6%
12,CCc1ccc(-c2nc(CN3CCC(C(=O)NCc4ccccc4OC)CC3)c(C)o2)cc1,-68.4%
13,COc1ccc(-n2ncc3c2CC(C)(C)CC3NC(=O)c2ccnn2C)cc1 (stereo not drawn),-78%
14,CCCCc1ccc(NC(=O)CC(C)C)cc1,-6.78%
15,COc1ccc(-n2c(C)c(C)c3c(NCCCN(C)C)ncnc32)cc1,-53.1%
16,Cc1cc(Br)ccc1OCCN1CC(C)OC(C)C1.O=C(O)C(=O)O (stereo not drawn),-17.8%
17,Cc1ccc(O)c(CNCCNCc2cc(C)ccc2O)c1,-11.9%
18,O=C1NNC(=O)C1c1ccccc1,25.7%
19,S=C(Cc1ccc(-c2ccccc2)cc1)N1CCOCC1,-11.9%
20,CC(=O)c1ccc(OCCOc2ccc([N+](=O)[O-])cc2)cc1,-57.6%
21,Cc1cc(C)cc(NC(=S)N(CCN2CCCCC2)Cc2ccco2)c1,-74.4%
22,Cc1ccsc1C(=O)NCc1ccc(Cl)cc1,11.1%
23,CCOC(=O)N1CCC(NC(=O)CC(NS(=O)(=O)c2ccc(C)cc2)c2ccco2)CC1 (stereo not drawn),-7.75%
24,Cc1ccc(OCC(=O)Nc2ccc(C(N)=O)cc2)cc1,16.5%
